About 16,000 (7.3%) of roughly 220,000 compounds were called active. Roughly 25% stayed inconclusive and do not appear here. Calls follow the shape of the dose curve; as a rule, active = well fitted inhibition curve with a large enough effect (not every such curve was filed as active); inconclusive = small, poorly fitted or top-dose-only effect, or another doubt; inactive = no such curve, though single readings can be large or run the other way. The full list was thinned out, with actives kept by preference.
Target: Aldehyde dehydrogenase 1A1 (Homo sapiens) (UniProt P00352)
Assay: qHTS Assay for Inhibitors of Aldehyde Dehydrogenase 1 (ALDH1A1)
Conditions: Purified ALDH1A1, NADH fluorescence, propionaldehyde substrate; series mostly up to 75.3 µM
Potency is read from the fitted curve at half-maximal effect.

Sequence of Aldehyde dehydrogenase 1A1 (Homo sapiens) (P00352 whole entry, looked up): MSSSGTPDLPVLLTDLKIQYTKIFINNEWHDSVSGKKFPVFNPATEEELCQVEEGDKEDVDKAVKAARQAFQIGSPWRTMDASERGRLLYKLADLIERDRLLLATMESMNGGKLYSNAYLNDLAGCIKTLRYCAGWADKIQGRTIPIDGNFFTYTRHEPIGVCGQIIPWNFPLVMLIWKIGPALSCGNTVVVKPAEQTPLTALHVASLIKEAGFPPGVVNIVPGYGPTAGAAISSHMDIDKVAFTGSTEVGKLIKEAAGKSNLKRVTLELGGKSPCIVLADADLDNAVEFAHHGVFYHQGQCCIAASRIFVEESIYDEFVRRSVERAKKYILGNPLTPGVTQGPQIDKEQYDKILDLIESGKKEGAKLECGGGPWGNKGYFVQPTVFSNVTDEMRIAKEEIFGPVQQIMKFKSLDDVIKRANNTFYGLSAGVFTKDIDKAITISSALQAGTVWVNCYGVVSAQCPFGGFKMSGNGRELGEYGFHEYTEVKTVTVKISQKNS

Potency, active:
C=CS(=O)c1sc(Cl)c(N2CCOCC2)c1[N+](=O)[O-] (stereo not drawn) 2 µM
CCOc1ccccc1/C=c1\sc2nc(-c3ccco3)nn2c1=O 28.2 µM
CC1CCN(C(=S)c2ccc(-c3ccc(Cl)cc3Cl)o2)CC1 28.2 µM
CCOC(=O)c1oc2c(CN3CCN(CCO)CC3)c(O)c(CC)cc2c(=O)c1-c1nc2ccccc2s1 28.2 µM
O=C(CSc1nc2c(cnn2-c2ccc(F)cc2)c(=O)[nH]1)N1CCCCCC1 0.126 µM
COc1cc(/C=N/NC(=O)c2ccccc2)ccc1OS(=O)(=O)c1ccccc1 14.1 µM
Cc1cc(C)nc(NC(=O)Nc2ccccc2C(F)(F)F)n1 35.5 µM
COc1cccc(Cn2c(=O)cnc3cncnc32)c1 2.51 µM
O=C1/C(=C\Nc2ccccc2)CCN1c1ncccn1 20 µM
CSc1nc(N)c(C#N)c(-c2ccccc2Cl)c1C#N 14.1 µM
Cc1cccc(-n2c(C)cc(/C=N/NC(N)=S)c2C)c1 3.16 µM
O=C(c1ccc(F)cc1)n1cc(C(=S)N2CCOCC2)c2ccccc21 31.6 µM
COc1ccc(NS(=O)(=O)c2ccc(NC(=S)NC(=O)CC(C)C)cc2)cc1 12.6 µM
O=S(=O)(NN=C1CCCCCCC1)c1ccc(Br)cc1 11.2 µM
CCn1c(CNc2ccc(OC)cc2)nnc1SCC(=O)c1ccc(OC)cc1 0.199 µM
CCOc1ccc(C(=O)NC(=S)Nc2ccc(N3CCOCC3)c(Cl)c2)cc1[N+](=O)[O-] 2.51 µM
Cc1cccc(-n2c(N)c(C(=O)N3CCN(C)CC3)sc2=S)c1 22.4 µM
Cc1ccc(CNC(=O)CCCNC(=O)c2ccc(Cl)cc2)n1C 28.2 µM
CC(C)(C)C1C/C(=C/c2ccco2)C(=O)/C(=C/c2ccco2)C1 (stereo not drawn) 7.94 µM
CC1=C/C(=N\OS(=O)(=O)c2ccccc2)C=CC1=O 11.2 µM
CN(C)c1ccc(/C=N\S(=O)(=O)c2ccccc2)cc1 0.708 µM
Oc1ccc(N=Cc2sc3ccccc3c2Cl)cc1 15 µM
CN1CCN(CCCCOc2ccccc2-c2ccccc2)CC1 10 µM

Potency, inactive:
COc1ccc(N(CC(=O)NC2CCCC2)C(=O)CS(=O)CC(=O)Nc2ccc3c(c2)OCO3)cc1 (stereo not drawn)
COC(=O)c1cc2c(ccn2C)n1C
CCOC(=O)c1ccc(NC(=O)c2cc(=O)[nH]c3ccccc23)cc1
COC(=O)C1=C(C)Nc2ncnn2C1c1cccnc1 (stereo not drawn)
O=C(O)c1ccn(COc2ccc(Br)cc2)n1
COc1ccc(/C(O)=C2/C(=O)C(=O)N(CCCN(C)C)C2c2ccccc2)cc1OC (stereo not drawn)
CCOc1ccc(N=Cc2c(O)n(-c3cccc(C)n3)c(=O)c3ccccc23)cc1
NC(=O)C1CCN(C(=O)COc2cccc3cccnc23)CC1
COCc1cc(C(C)=O)ccc1OC
O=S(=O)(c1ccccc1)c1nc(-c2ccccc2F)oc1NCc1cccnc1
CS(=O)(=O)N(CC(=O)N/N=C/c1ccccn1)c1ccc(Oc2ccccc2)cc1
CS(=O)(=O)n1nc(-c2ccco2)nc1N
CS(=O)(=O)N(CC(=O)N1CCCC1)Cc1ccccc1
COc1ccccc1NC(=O)C1=C(C)NC2=C(C(=O)CCC2)C1c1ccc(C)o1 (stereo not drawn)
CC(Nc1nc(N2CCCC2)nc2ccccc12)c1ccccc1 (stereo not drawn)
Cc1ccc(C2NC(C(=O)O)CS2)cc1 (stereo not drawn)
C/C=N/NC(=O)CCCC(=O)N/N=C/C
O=C1CC(c2ccccc2)CC(O)=C1C=NCCN1CCOCC1 (stereo not drawn)
CCCC1(C(=O)OC)NC(c2ccco2)C2C(=O)N(C)C(=O)C21 (stereo not drawn)
CCOCC(=O)Nc1cc(OC)c(Cl)cc1OC
CCCCn1nc(C(=O)Nc2ccc(S(=O)(=O)Nc3ncccn3)cc2)c2ccccc2c1=O
Cc1cc(C)nc(NC(=O)/C=C/c2ccc(Cl)cc2)n1
Cc1cccc(OCC(=O)Nc2ccccc2F)c1
CC1=C/C(=N\S(=O)(=O)c2ccccc2)C(C(C)C)=CC1=O
COc1ccc(C(c2nnnn2C2CCCCC2)N2CCN(c3ccccc3F)CC2)cc1 (stereo not drawn)
Cc1ccc(CC(=O)Nc2cccc(C#N)c2)cc1
COc1ccc(OC)c(Cc2nnc(CCC(=O)NC3CCCC3)o2)c1
Cc1c(C(=O)N2CCOCC2)[nH]c2ccc(OCc3ccccc3)cc12
Cc1nc([N+](=O)[O-])cn1CC(=O)Nc1ccc2c(c1)OCO2
COCc1c(N)c(C)nc(Cl)c1C#N
CC(=O)N1CCN(S(=O)(=O)c2ccc(C)c([N+](=O)[O-])c2)C1C(C)C (stereo not drawn)
O=C(NCc1cccnc1)c1nc(-c2cccs2)no1
O=C(Nc1ccc([N+](=O)[O-])cc1)C1(c2ccccc2)CCOCC1
C=Cn1c(C(=O)O)ccc1-c1ccc(OC)cc1
O=C(Nc1ccccc1Cl)c1ccc2nsnc2c1
CSc1nc(-c2ccco2)nn1C(=O)CCc1ccccc1
COc1cc(/C=C2/C(=O)ON=C2C)ccc1OCc1ccccc1F
Cc1nn(CC(=O)Nc2ccc3c(c2)OCO3)c(C)c1[N+](=O)[O-]
CN(C)S(=O)(=O)c1cccc(NC(=O)COC(=O)c2cc(=O)[nH]c(=O)[nH]2)c1
COC(=O)C(NS(=O)(=O)c1ccc(F)cc1)c1ccccc1 (stereo not drawn)
COc1ccc(/C=C(/NC(=O)c2ccc(C)cc2)c2nc3ccccc3[nH]2)cc1OC
CCOC(=O)C(C(=O)OCC)C(C#N)c1ccccc1 (stereo not drawn)
O=C(CNS(=O)(=O)c1ccccc1)NCC(=O)OCc1ccccc1F
CCc1cc2c(=O)c(-c3nc4ccccc4n3C)c(CCCC(=O)O)oc2cc1OC(=O)C(C)(C)C
CC/C(O)=C1\C(=O)CC(C)(C)CC1=NCCc1nc2ccccc2[nH]1
Cn1c(=O)[nH]c(=O)c2c1nc(NCCCn1ccnc1)n2Cc1cccc(Br)c1
O=C(CCS(=O)(=O)Cc1ccccc1)Nc1ccc2c(c1)OCCO2
Cc1cccc(-n2cc(CN3CCN(C(=O)c4ncn[nH]4)CC3)c(-c3cccc(F)c3)n2)c1
CCOCCCNC(=O)c1c[nH]c2cc(C)ccc2c1=O
COc1ccc(-c2cc(C(=O)NCCCn3ccnc3)no2)cc1
CCC1(C)Cc2c(sc3nnn(CC(=O)Nc4ccc(Cl)cc4)c(=O)c23)CO1 (stereo not drawn)
COc1cc(/C=N/O)ccc1OCc1ccc([N+](=O)[O-])cc1
Cc1ccc(NC(=O)Nc2nnc(-c3ccncc3)s2)cc1
COc1ccc(N(CC(=O)Nc2ccc(C)cc2C)S(=O)(=O)c2ccccc2[N+](=O)[O-])c(OC)c1
COC(=O)C1=C(C)OC(N)=C(C#N)C1c1cc(OC)ccc1OC (stereo not drawn)
CN1CCN(S(=O)(=O)c2ccc(N3CCN(S(=O)(=O)c4cccs4)CC3)nc2)CC1
CCc1n[nH]c(=S)n1/N=C/c1c[nH]c2ccc(Br)cc12
C=CCN(c1ccc(Cl)cc1)S(=O)(=O)c1cccc(C(=O)OCC(=O)N(C)C)c1
CC(=O)Nc1ccc(S(=O)(=O)N(C)c2ccc(OCC(=O)OCC(=O)N3CCCCC3)cc2)cc1
Cc1ccnc(NS(=O)(=O)c2ccc(NC(=O)c3ccc(S(=O)(=O)N4CCOCC4)cc3)cc2)n1
COc1ccc(-c2[nH]ncc2CN(C)Cc2c(C)n[nH]c2C)c(OC)c1
CCCOC1CCCN(Cc2cn(C)nc2-c2ccccc2F)C1 (stereo not drawn)
CCCC(=O)N1CCc2[nH]c3ccccc3c2C1
CCOC(=O)C1(C)NC(c2ccco2)C2C(=O)N(c3ccccc3)C(=O)C21 (stereo not drawn)
CCOC(=O)CSc1ccccn1
Cc1ccccc1-n1c(C)cc(/C=C2\NC(=O)NC2=O)c1C
O=C(Cn1c2[n+](c3ccc(C(F)(F)F)cc31)CCCCC2)Nc1c(F)cccc1F
CC(C)(C)C(=O)CCN1C(=O)C2(OCCO2)c2ccccc21
COc1ccc(/C=C2\SC(=N)N(c3ccc(F)cc3)C2=O)cc1
O=C(c1snnc1-c1ccccc1)N1CCOCC1
O=C(CSc1ccccn1)Nc1nc2c(ccc3ccccc32)s1
CCC1CCCCN1S(=O)(=O)Cc1ccccc1Cl (stereo not drawn)
CC(=O)Oc1cccc(N2C(=O)C3CC=C(Cl)CC3C2=O)c1 (stereo not drawn)
O=C(N/N=C/c1ccc([N+](=O)[O-])cc1)c1c[nH]c2ccccc12
CCCCn1c(=O)c(C(C)=O)c(O)c2ccccc21
Cc1cc(CNCc2c(C(=O)N(C)Cc3ccccc3)nc3ccccn23)nn1C
COc1cc(CN2CC(C)CC(C)C2)cc([N+](=O)[O-])c1O (stereo not drawn)
COc1cccc(CNC(=O)Cc2csc(Nc3nc(=S)[nH]c4ccccc34)n2)c1
CC(C)OCCCNc1nc2c(c(=O)n(Cc3ccccc3F)c(=O)n2C)n1C
COc1ccc(NC(=S)NCCNC(C)=O)cc1
C=C1c2cccc(OC)c2O[C@H](C(=O)OCC)[C@@H]1CCCCCC
CCOc1cc(NC(=O)c2ccccn2)c(OCC)cc1NC(=O)c1ccc(OC)cc1
CC(Oc1ccc(Cl)cc1Cl)C(=O)/C=C/N(C)C (stereo not drawn)
O=C(Nc1ccc(Br)c2cccnc12)c1ccc(Cn2cc([N+](=O)[O-])cn2)o1
NC(N)=NCCCc1cn(CC(=O)N2CCNCC2)nn1

Source: PubChem BioAssay AID1030 (National Center for Advancing Translational Sciences (NCATS), 2008)
